Experimental data reported in paper PMC5540273 (PLoS ONE, 2017).

Assays:
Details in all cases: concentration: 1 μM, replicates: in singlicate; n = 1
RIPK2 = system: RIPK2
RIPK4 = system: RIPK4
RIPK5 = system: RIPK5
ROCK1 = system: ROCK1
ROCK2 = system: ROCK2
ROS1 = system: ROS1
[1] = system: RPS6KA4(Kin.Dom.1-N-terminal)
[2] = system: RPS6KA4(Kin.Dom.2-C-terminal)
[3] = system: RPS6KA5(Kin.Dom.1-N-terminal)
[4] = system: RPS6KA5(Kin.Dom.2-C-terminal)
[5] = system: T1, RSK1(Kin.Dom.1-N-terminal)
T1 construct: gene RPS6KA1

[6] = system: T2, RSK1(Kin.Dom.2-C-terminal)
T2 construct: gene RPS6KA1

[7] = system: T3, RSK2(Kin.Dom.1-N-terminal)
T3 construct: gene RPS6KA3

[8] = system: T4, RSK2(Kin.Dom.2-C-terminal)
T4 construct: gene RPS6KA3

[9] = system: T5, RSK3(Kin.Dom.1-N-terminal)
T5 construct: gene RPS6KA2

[10] = system: T6, RSK3(Kin.Dom.2-C-terminal)
T6 construct: gene RPS6KA2

[11] = system: T7, RSK4(Kin.Dom.1-N-terminal)
T7 construct: gene RPS6KA6

[12] = system: T8, RSK4(Kin.Dom.2-C-terminal)
T8 construct: gene RPS6KA6

S6K1 = system: S6K1
SBK1 = system: SBK1
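Also: KINOMEscan kinase panel screen.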

Row | SMILES | %Inh (RIPK2) [%] | %Inh (RIPK4) [%] | %Inh (RIPK5) [%] | %Inh (ROCK1) [%] | %Inh (ROCK2) [%] | %Inh (ROS1) [%] | %Inh [1] [%] | %Inh [2] [%] | %Inh [3] [%] | %Inh [4] [%] | %Inh [5] [%] | %Inh [6] [%] | %Inh [7] [%] | %Inh [8] [%] | %Inh [9] [%] | %Inh [10] [%] | %Inh [11] [%] | %Inh [12] [%] | %Inh (S6K1) [%] | %Inh (SBK1) [%]
1 | Cc1c(Cn2c(C)nn3c(=O)cc(N4CCO[C@H](C)C4)nc23)cccc1C(F)(F)F [GSK2373690] | 4 | 0 | 0 | 7 | 0 | 4 | 16 | 0 | 27 | 15 | 49 | 0 | 9 | 0 | 22 | 0 | 0 | 0 | 9 | 28
2 | COc1cc2nccc(Nc3cccc(Oc4ccccc4)c3)c2cc1OC.Cl [GW284543] | 80 | 0 | 0 | 20 | 51 | 31 | 15 | 0 | 0 | 0 | 0 | 0 | 0 | 0 | 10 | 0 | 0 | 0 | 0 | 16
3 | COc1cccc(-n2cnc3c(N)ncnc32)c1 [SKF-97416] | 1 | 43 | 18 | 66 | 60 | 0 | 19 | 7 | 0 | 0 | 8 | 13 | 39 | 34 | 0 | 8 | 40 | 7 | 1 | 29
4 | Cn1c(=O)c(F)c(Nc2ccc(I)cc2F)c2c(=O)n(OC[C@H](O)CO)cnc21 | 15 | 3 | 0 | 0 | 0 | 0 | 25 | 0 | 0 | 9 | 18 | 12 | 39 | 38 | 11 | 1 | 0 | 6 | 0 | 0
5 | COc1cccc(C2=C(Nc3cccc(C(=O)O)c3)C(=O)NC2=O)c1 [SB-390770] | 7 | 0 | 0 | 25 | 7 | 32 | 0 | 0 | 32 | 0 | 0 | 0 | 4 | 15 | 8 | 0 | 20 | 10 | 6 | 18
6 | COc1ccc(Nc2nccc(N3CCC(NS(=O)(=O)c4ccc(NC(C)=O)cc4)C3)n2)cc1 (centres unmarked) [GSK1379729] | 100 | 0 | 0 | 36 | 18 | 3 | 0 | 0 | 27 | 0 | 0 | 0 | 0 | 18 | 6 | 0 | 0 | 5 | 0 | 4
7 | CCn1c(-c2ccoc2)nc2cnccc21 [SB-733887] | 6 | 30 | 0 | 0 | 23 | 0 | 0 | 0 | 9 | 0 | 9 | 4 | 0 | 0 | 0 | 0 | 0 | 0 | 18 | 0
8 | Cc1nn2c(=O)cc(N3CCOCC3)nc2n1Cc1cccc(Cl)c1Cl [GSK2342769] | 10 | 9 | 0 | 0 | 0 | 0 | 0 | 0 | 16 | 0 | 0 | 0 | 9 | 3 | 25 | 0 | 5 | 0 | 1 | 14
9 | Fc1cccc(CSc2nnc(-c3ccc4c(c3)CCO4)o2)c1 | 12 | 0 | 0 | 12 | 0 | 0 | 0 | 4 | 16 | 9 | 0 | 23 | 14 | 18 | 0 | 8 | 15 | 16 | 9 | 0
10 | CC(C)(C)c1ccc(C(=O)Nc2cn3cc(-c4ccccc4)ccc3n2)cc1 | 16 | 0 | 2 | 0 | 63 | 0 | 6 | 0 | 0 | 18 | 0 | 0 | 3 | 0 | 24 | 100 | 0 | 0 | 0 | 0
